Among the data in PubChem BioAssay (EPA / NIEHS) are outcome and AC50 values, retold here.

The structures appear in SMILES notation. The source made the active and inactive calls. The calls were made as follows: active = hit-call score of the fitted dose curve at least 0.9, where 1 is the maximum; inactive = score below 0.9.

Common to all, as to conditions: mRNA level, 48 h; actives raise or lower the signal
Read-out in experiment [1]: Fatty Acid-Binding Protein 1 (FABP1), FABP1 (gene 2168)
In words: LTEA_HepaRG_FABP1: Life Technologies and Expression Analysis (LTEA) Assay for Fatty Acid-Binding Protein 1 (FABP1) using HepaRG (AID 2283494). The procedure, abridged: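 FABP1 expression by TaqMan qRT-PCR, normalised to three housekeeping genes, in HepaRG cells after 48 h chemical treatment. Eight-point half-log series topping at 100 uM in 0.5% DMSO, duplicates; gain or loss fitted relative to vehicle.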

Read-out in experiment [2]: Cytochrome P450 4A22 (Homo sapiens) (UniProt Q5TCH4)
Kind of experiment: LTEA_HepaRG_CYP4A22: Life Technologies and Expression Analysis (LTEA) Assay for Cytochrome P450 4A22 (CYP4A22) using HepaRG (AID 2283495). The procedure, abridged: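 qRT-PCR of CYP4A22 mRNA (Fluidigm TaqMan, normalized to three housekeeping genes) after 48 h chemical exposure of HepaRG cells; 8-point half-log series, top 100 uM, 0.5% DMSO vehicle. Bidirectional curve fitting vs DMSO baseline.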

Read-out in experiment [3]: Cytochrome P450 7A1 (Homo sapiens) (UniProt P22680)
In words: LTEA_HepaRG_CYP7A1: Life Technologies and Expression Analysis (LTEA) Assay for Cytochrome P450 7A1 (CYP7A1) using HepaRG (AID 2283496). The procedure, abridged:
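HepaRG, 48 h exposure, 8-pt half-log series from 100 uM, 0.5% DMSO vehicle, duplicates. Readout: TaqMan qRT-PCR mRNA vs three housekeeping genes; bidirectional curve fit against DMSO baseline.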

Read-out in experiment [4]: Glutathione S-Transferase (GSTA2), GSTA2 (gene 2939)
In words: LTEA_HepaRG_GSTA2: Life Technologies and Expression Analysis (LTEA) Assay for Glutathione S-Transferase (GSTA2) using HepaRG (AID 2283497). The procedure, abridged: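 GSTA2 transcript levels came from Fluidigm TaqMan qRT-PCR normalized to three housekeeping genes, fitted in both directions against DMSO. HepaRG cultures received chemicals for 48 h in serum-free induction medium (0.5% DMSO), 8 half-log concentrations up to 100 uM, duplicate.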

Read-out in experiment [5]: Glutamate-cysteine ligase catalytic (GCLC), GCLC (gene 2729)
Kind of experiment: LTEA_HepaRG_GCLC: Life Technologies and Expression Analysis (LTEA) Assay for Glutamate-cysteine ligase catalytic (GCLC) using HepaRG (AID 2283498). The procedure, abridged:
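Expression by TaqMan qRT-PCR, normalized to three housekeeping genes (ACTB, GAPDH, POLR2A), with up- or down-regulation fitted against DMSO. HepaRG cells dosed in duplicate for 48 h with 8 half-log concentrations up to 100 uM, vehicle 0.5% DMSO.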

Read-out in experiment [6]: growth arrest and DNA damage 45 (GADD45G), GADD45G (gene 10912)
Kind of experiment: LTEA_HepaRG_GADD45G: Life Technologies and Expression Analysis (LTEA) Assay for growth arrest and DNA damage 45 (GADD45G) using HepaRG (AID 2283499). The procedure, abridged: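 Differentiated human HepaRG cells in serum-free induction medium were exposed for 48 h to 8 half-log concentrations up to 100 uM in 0.5% DMSO, in duplicate. GADD45G mRNA was measured by TaqMan qRT-PCR, normalised to ACTB, GAPDH and POLR2A, and fitted bidirectionally against DMSO.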

Read-out in experiment [7]: Glutamate-cysteine ligase regulatory (GCLM), GCLM (gene 2730)
Kind of experiment: LTEA_HepaRG_GCLM: Life Technologies and Expression Analysis (LTEA) Assay for Glutamate-cysteine ligase regulatory (GCLM) using HepaRG (AID 2283500). The procedure, abridged:
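GCLM expression quantified by qRT-PCR, normalized to three housekeeping genes, after 48 h chemical treatment of HepaRG cells in duplicate at 8 concentrations (top 100 uM, half-log steps, 0.5% DMSO). Changes fitted both directions against vehicle.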

Read-out in experiment [8]: Glutathione S-transferase M3 (GSTM3), GSTM3 (gene 2947)
Kind of experiment: LTEA_HepaRG_GSTM3: Life Technologies and Expression Analysis (LTEA) Assay for Glutathione S-transferase M3 (GSTM3) using HepaRG (AID 2283501). The procedure, abridged: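 Differentiated HepaRG cells in serum-free induction medium were exposed in duplicate for 48 h to 8 half-log concentrations up to 100 uM in 0.5% DMSO. GSTM3 mRNA was measured by TaqMan qRT-PCR, normalized to ACTB/GAPDH/POLR2A, and fitted bidirectionally versus DMSO.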

Read-out in experiment [9]: Heat shock 70 kDa protein 1 (HSPA1A), gene 3303
Kind of experiment: LTEA_HepaRG_HSPA1A: Life Technologies and Expression Analysis (LTEA) Assay for Heat shock 70 kDa protein 1 (HSPA1A) using HepaRG (AID 2283502). The procedure, abridged:
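HSPA1A expression measured by qRT-PCR with ACTB/GAPDH/POLR2A normalization; curves fitted in both directions relative to DMSO vehicle. Exposure: 48 h in HepaRG cells, duplicate 8-point half-log series from 100 uM, 0.5% DMSO, serum-free induction medium.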

Read-out in experiment [10]: Hypoxia-inducible factor 1-alpha (Homo sapiens) (UniProt Q16665)
Kind of experiment: LTEA_HepaRG_HIF1A: Life Technologies and Expression Analysis (LTEA) Assay for Hypoxia-inducible factor 1 (HIF1A) Trancription factor using HepaRG (AID 2283503). The procedure, abridged: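 HIF1A transcript level read by qRT-PCR (ACTB, GAPDH, POLR2A normalization) after 48 h chemical exposure of HepaRG cultures. Eight half-log concentrations, top 100 uM, 0.5% DMSO vehicle, duplicates; bidirectional curve fit against DMSO baseline.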

Read-out in experiment [11]: 3-Hydroxy-3-Methylglutaryl-CoA Synthase 2 (HMGCS2), HMGCS2 (gene 3158)
Kind of experiment: LTEA_HepaRG_HMGCS2: Life Technologies and Expression Analysis (LTEA) Assay for 3-Hydroxy-3-Methylglutaryl-CoA Synthase 2 (HMGCS2) using HepaRG (AID 2283504). The procedure, abridged: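 Differentiated human HepaRG cells were exposed in duplicate for 48 h in serum-free induction medium to eight concentrations (top 100 uM, half-log steps, 0.5% DMSO). HMGCS2 mRNA was quantified by TaqMan qRT-PCR, normalised to ACTB, GAPDH and POLR2A, then fitted bidirectionally against DMSO.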

Read-out in the next experiment: HGF (gene 3082)
Kind of experiment: LTEA_HepaRG_HGF: Life Technologies and Expression Analysis (LTEA) Assay for Hepatocyte Growth Facto (HGF) using HepaRG (AID 2283505). The procedure, abridged: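 Differentiated human HepaRG cells in serum-free induction medium were exposed in duplicate for 48 h to eight concentrations (top 100 uM, half-log steps, 0.5% DMSO). HGF mRNA was quantified by qRT-PCR, normalized to ACTB, GAPDH and POLR2A.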

Read-out in experiment [12]: Insulin Like Growth Factor 1 (IGF1), IGF1 (gene 3479)
In words: LTEA_HepaRG_IGF1: Life Technologies and Expression Analysis (LTEA) Assay for Insulin Like Growth Factor 1 (IGF1) using HepaRG (AID 2283506). The procedure, abridged:
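Expression measured by TaqMan qRT-PCR on a Fluidigm array, with three housekeeping genes for normalisation, after 48 h treatment of HepaRG cells. Top concentration 100 uM with half-log steps, 0.5% DMSO vehicle, bidirectional fit.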

Read-out in experiment [13]: Intercellular Adhesion Molecule 1 (ICAM1), ICAM1 (gene 3383)
Kind of experiment: LTEA_HepaRG_ICAM1: Life Technologies and Expression Analysis (LTEA) Assay for Intercellular Adhesion Molecule 1 (ICAM1) using HepaRG (AID 2283507). The procedure, abridged:
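Differentiated HepaRG cells in serum-free induction medium were exposed in duplicate for 48 h to eight half-log concentrations up to 100 uM in 0.5% DMSO. Transcript levels were measured by qRT-PCR normalized to ACTB, GAPDH and POLR2A; bidirectional fits relative to DMSO.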

Read-out in experiment [14]: Insulin-like growth factor-binding protein 1 (IGFBP1), IGFBP1 (gene 3484)
Kind of experiment: LTEA_HepaRG_IGFBP1: Life Technologies and Expression Analysis (LTEA) Assay for Insulin-like growth factor-binding protein 1 (IGFBP1) using HepaRG (AID 2283508). The procedure, abridged: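 Differentiated human HepaRG cells in serum-free induction medium were exposed in duplicate for 48 h to eight concentrations, top 100 uM with half-log dilutions, in 0.5% DMSO. Transcript levels came from qRT-PCR normalised to ACTB, GAPDH and POLR2A, fitted bidirectionally against DMSO.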

Read-out in experiment [15]: Interleukin 6 (IL6), IL6 (gene 3569)
Kind of experiment: LTEA_HepaRG_IL6: Life Technologies and Expression Analysis (LTEA) Assay for Interleukin 6 (IL6) using HepaRG (AID 2283509). The procedure, abridged: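 Transcript levels, normalized to three housekeeping genes, were quantified by qRT-PCR after 48 h chemical treatment of HepaRG cells. Eight-point half-log series from 100 uM in 0.5% DMSO, duplicates. Fitted both directions against DMSO baseline.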

Read-out in experiment [16]: Interleukin 6 Receptor (IL6R), IL6R (gene 3570)
In words: LTEA_HepaRG_IL6R: Life Technologies and Expression Analysis (LTEA) Assay for Interleukin 6 Receptor (IL6R) using HepaRG (AID 2283510). The procedure, abridged:
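IL6R transcript level by qRT-PCR after 48 h chemical exposure (8-point, half-log, max 100 uM, 0.5% DMSO vehicle) of HepaRG cells in serum-free induction medium. Normalized to three housekeeping genes; curves fitted in both directions relative to DMSO.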

Read-out in experiment [17]: Potassium channel subfamily K member 1 (KCNK1), KCNK1 (gene 3775)
Kind of experiment: LTEA_HepaRG_KCNK1: Life Technologies and Expression Analysis (LTEA) Assay for Potassium channel subfamily K member 1 (KCNK1) using HepaRG (AID 2283511). The procedure, abridged:
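KCNK1 transcript measured by TaqMan qRT-PCR against three housekeeping genes, after HepaRG cells were treated 48 h with eight half-log concentrations (top 100 uM, 0.5% DMSO). Curves fitted bidirectionally relative to vehicle.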

Read-out in experiment [18]: JUN Transcription Factor, JUN (gene 3725)
In words: LTEA_HepaRG_JUN: Life Technologies and Expression Analysis (LTEA) Assay for JUN Transcription Factor using HepaRG (AID 2283513). The procedure, abridged: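 mRNA measured by TaqMan qRT-PCR after 48 h chemical exposure of HepaRG cultures; normalization to three housekeeping genes. Duplicate eight-point half-log curves from 100 uM in 0.5% DMSO; gain or loss fitted against DMSO baseline.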

Read-out in experiment [19]: Keratin 19 (KRT19), KRT19 (gene 3880)
Kind of experiment: LTEA_HepaRG_KRT19: Life Technologies and Expression Analysis (LTEA) Assay for Keratin 19 (KRT19) using HepaRG (AID 2283512). The procedure, abridged: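 Differentiated human HepaRG cells, plated 48 h, were exposed in duplicate for 48 h in serum-free induction medium to eight half-log concentrations up to 100 uM in 0.5% DMSO. KRT19 mRNA was quantified by qRT-PCR, normalized to ACTB, GAPDH and POLR2A, and fitted bidirectionally versus DMSO.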

Chain of Hypoxia-inducible factor 1-alpha (Homo sapiens) (Q16665 whole entry, looked up): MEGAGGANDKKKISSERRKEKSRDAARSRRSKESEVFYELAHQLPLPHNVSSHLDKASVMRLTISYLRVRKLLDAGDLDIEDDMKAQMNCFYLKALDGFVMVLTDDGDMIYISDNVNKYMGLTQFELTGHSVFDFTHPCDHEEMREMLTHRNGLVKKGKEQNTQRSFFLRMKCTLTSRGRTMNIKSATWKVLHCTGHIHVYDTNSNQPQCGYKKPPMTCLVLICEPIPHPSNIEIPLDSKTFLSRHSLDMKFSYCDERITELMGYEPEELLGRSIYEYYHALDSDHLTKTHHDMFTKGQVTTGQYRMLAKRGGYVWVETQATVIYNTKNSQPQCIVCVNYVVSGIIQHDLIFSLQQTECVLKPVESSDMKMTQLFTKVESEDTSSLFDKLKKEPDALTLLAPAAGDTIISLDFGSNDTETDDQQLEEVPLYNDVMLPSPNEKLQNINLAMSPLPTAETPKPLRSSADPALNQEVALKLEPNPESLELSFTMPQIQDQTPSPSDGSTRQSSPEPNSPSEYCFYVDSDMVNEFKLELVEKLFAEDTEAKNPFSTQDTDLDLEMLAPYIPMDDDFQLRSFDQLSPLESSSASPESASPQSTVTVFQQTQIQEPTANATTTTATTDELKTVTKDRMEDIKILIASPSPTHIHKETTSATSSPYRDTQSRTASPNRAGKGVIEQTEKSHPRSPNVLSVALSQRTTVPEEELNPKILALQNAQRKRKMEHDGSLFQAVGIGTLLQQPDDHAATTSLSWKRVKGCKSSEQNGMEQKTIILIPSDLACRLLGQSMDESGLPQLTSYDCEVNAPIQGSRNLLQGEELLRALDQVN

Turning to `CC(C)(C)OOC(C)(C)C`, the call in [1], in [2], in experiment [3], in [4], in experiment [5] and in experiment [6] was inactive. Also, the compound was called inactive (in experiment [7]; in [8]; in [9]; in experiment [10]; in [11]; in the experiment with HGF (gene 3082)). The outcome in experiment [12], in experiment [13], in experiment [14], in [15], in [16] and in [17] was inactive. Moreover, the call in experiment [18] was inactive.
For `CN(C)C(=O)Cl`, the call in [1], in experiment [2], in experiment [3], in [4], in experiment [5] and in [6] was inactive. The result (in experiment [7]; in [8]; in [9]; in [10]; in experiment [11]; in the experiment with HGF (gene 3082)) was inactive. For the same compound, the outcome in [12], in experiment [13], in [14], in experiment [15], in experiment [16] and in experiment [17] was inactive. Moreover, the result in experiment [18] was inactive.
In the case of `CCOc1ccc(C(C)(C)COCc2cccc(Oc3ccccc3)c2)cc1`, the call in [1], in experiment [2], in experiment [4], in experiment [5], in experiment [6] and in [7] was inactive. The compound was classed as inactive (in experiment [8]; in experiment [9]; in experiment [10]; in experiment [11]; with HGF (gene 3082); in experiment [13]). The compound was classed as inactive in experiment [14], in [15], in [16], in experiment [17] and in [18]. In addition, the AC50 in experiment [3] is 26.8 µM (active); in experiment [12], 12.4 µM (active).
For the compound `Nc1ccc2ccccc2c1`, the AC50 was 18.9 µM (active) in experiment [1] and 5.98 µM (active) in experiment [19]. Further, the outcome in experiment [2], in experiment [3], in experiment [4], in experiment [5], in experiment [6] and in [7] was inactive. Further, the call (in experiment [8]; in experiment [9]; in experiment [10]; in [11]; in the experiment with HGF (gene 3082); in [12]) was inactive. In addition, the result in experiment [13], in [14], in experiment [15], in experiment [16], in [17] and in experiment [18] was inactive.
Turning to `c1ccc(OP(Oc2ccccc2)Oc2ccccc2)cc1`, the compound was called inactive in experiment [1], in experiment [2], in experiment [3], in [4], in experiment [5] and in experiment [6]. Besides, the result (in experiment [7]; in experiment [8]; in experiment [9]; in [10]; in [11]; with HGF (gene 3082)) was inactive. Moreover, the compound was called inactive in experiment [12], in experiment [13], in experiment [14], in experiment [15], in experiment [16] and in experiment [17]. Also, in [18], the call was inactive.
